Laboratory results taken from PubChem BioAssay AID2098 (Broad Institute, 2009).
The whole screen tested about 300,000 compounds, of which about 2,300 (0.77%) were called active. This is one part of a sample in which actives are shown more often than they occur.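 Rule for the calls: active = more than half of replicate wells show activity change below -50%, luminescence cut by over half; inconclusive = some wells, but at most half, below -50%; inactive = no replicate well below -50%.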

test: blocking HSF1-driven luciferase expression – cell-based, NIH3T3, luminescence, primary screen (AID 2098); conditions: NIH3T3-HGL HSE-luciferase, MG132-induced, luminescence 8 h; hits give low values; screened at 7.5 µM (by protocol);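 note: luciferase reports HSF-1 transcriptional activity via heat shock element; 0% = median of DMSO wells and -100% = zero luminescence signal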

Activity change, negative = inhibition, active:
CCOC(=O)N1CCN(C(=S)Nc2ccc(C)cc2C)CC1 -68.8%
C/C(=C/C(=O)N1CCN(C)CC1)C(=O)O -83.7%
O=S1(=O)CC/C(=N\Nc2ccc(F)cc2)c2ccsc21 -74.8%
COc1ccc(C(=O)NNC(=O)c2cnccn2)cc1[N+](=O)[O-] -85.3%
Oc1ccc(/C=N/Nc2ccc(C(F)(F)F)cn2)cc1O -78.4%
COc1ccc(NC(=O)Cn2c(=O)n(Cc3ccco3)c(=O)c3ccccc32)cc1 -89%
Cc1ccc(-n2c(=O)cc(N3CCN(Cc4ccccc4)CC3)[nH]c2=O)cc1 -57.4%
CCn1cc(CN2CCC(C(=O)Nc3cccc(-c4cccc(Cl)c4)c3)CC2)c(C)n1 -68.5%
CCN(CC(=O)N1CCCC1)S(=O)(=O)c1ccc(F)cc1 -65.5%
COc1ccc(C(C)NC(=S)NC2CCCCC2)cc1OC (configuration not stated) -74.6%
COc1ccc(C(=O)Nc2ccccc2C(=O)N/N=C/c2ccc(O)c(OC)c2)cc1 -88.5%
COc1ccc(NC(=O)CSc2nc(C)cs2)cc1 -86.2%

Activity change, negative = inhibition, inactive:
Cc1cc(C(=O)Cn2cnc3cc([N+](=O)[O-])ccc3c2=O)c(C)n1CC1CCCO1 (configuration not stated) 3.88%
O=C(NCCCc1ccccc1)C(=O)NCC1OCCN1S(=O)(=O)c1ccccc1 (configuration not stated) 3.32%
Cc1cccc(NC(=O)c2nc[nH]c2C(=O)NCC(=O)OCc2ccccc2)c1 -13.1%
O=C(Cc1ccc(Cl)cc1)NC1CCS(=O)(=O)C1 (configuration not stated) 0.993%
Cc1ccc(C(=O)C(C)OC(=O)Cc2n[nH]c(=O)c3ccccc23)cc1C (configuration not stated) -5.5%
CCOc1ccc(N=C2NC(=O)S/C2=C\c2ccc(O)cc2)cc1 8.7%
Cn1c(=N)n(CC(O)c2cccs2)c2ccccc21 (configuration not stated) -12.7%
COc1ccccc1C(=O)NC(CCSC)C(=O)NNC(=O)c1ccccc1C (configuration not stated) -4.57%
CCN(CC)c1ccc(NC(=O)c2ccc(=O)[nH]c2)cc1S(=O)(=O)Nc1ccc(OC)cc1 2.04%
Nc1ccc(C(=O)N2CCN(S(=O)(=O)c3ccc(Cl)cc3)CC2)cc1[N+](=O)[O-] 3.46%
NS(=O)(=O)c1ccc(CCNC(=O)CN2C(=O)c3ccccc3S2(=O)=O)cc1 -3.35%
CCCOc1ccc(Cl)cc1Nc1nc(NCCO)nc(N2CCCC2)n1 1.49%
Cc1ccc(NC(=O)CN(C)C(=O)c2ccc(Br)o2)cc1 0.545%
COc1ccc(CN2[C@@H](CC(=O)O)c3cc(F)ccc3S2(=O)=O)cc1 -5.27%
S=C(NCCc1ccccc1)NCC1CCCO1 (configuration not stated) 14%
O=C(NC1CC1)C1=C[C@H](c2coc3ccccc3c2=O)C[C@H](OCCCCO)O1 -5.11%
CC(C)N(C(=O)Cn1c(SCC(=O)N2CCN(c3ccccc3)CC2)nc2ccccc21)C(C)C -10.4%
Cc1ccc(C)c(N2CCN(C(=O)CCCCn3c(=O)[nH]c4ccccc4c3=O)CC2)c1 1.8%
CN1CCN(c2cc(=O)n(-c3ccc(Cl)cc3)c(=O)[nH]2)CC1 -10.9%
CC1CCCCC1NC(=O)c1cc(=O)[nH]c2ccccc12 (configuration not stated) -3.75%
Cc1cccc(NC(=O)Nc2ccc(OCc3ccccc3)cc2)n1 1.3%
CCC1Nc2ncnc(N3CCN(c4ccccc4)CC3)c2N(Cc2ccc(Cl)cc2)C1=O (configuration not stated) 11.2%
S=c1[nH]c(-c2cccs2)cn1-c1ccccc1 2.33%
O=C1CN(C(=O)COC(=O)c2cnc(Cl)c(Cl)c2)c2ccccc2N1 6.76%
CCCCn1c(N)c(N(CCOC)C(=O)c2cccc(OCc3ccccc3)c2)c(=O)[nH]c1=O -6.51%
Cc1ccc(C(CNC(=O)Nc2ccccc2)N2CCN(C)CC2)cc1 (configuration not stated) -9.11%
O=C(Nc1cccc2ncccc12)c1ccc(-c2ccc(Cl)cc2Cl)o1 8.41%
CC(C)(C)C(=O)COC(=O)c1cc(S(=O)(=O)N2CCCCC2)ccc1N1CCOCC1 0.13%
COCOc1cc(O)c(C(=O)/C=C/c2ccc(OCOC)c(OCOC)c2)c(OCOC)c1 23.1%
COc1ccc(S(=O)(=O)N(C)CC(=O)N2CCCC2)cc1 0.377%
Cn1c(=S)sc2ccc3ccccc3c21 -1.53%
OCCCNc1nc(-c2ccccc2)c2cc(Cl)ccc2n1 -1.41%
COc1cc(Cl)ccc1OCc1cc(C(=O)N(C)CCc2c(C)n[nH]c2C)no1 11.4%
CN1CCN(C2Cc3ccc(Cl)cc3Sc3ccc(F)cc32)CC1 (configuration not stated) -0.795%
CCSc1ncc(Cl)c(C(=O)Nc2cc(C)ccc2C)n1 3.48%
COc1ccc(S(=O)(=O)NCC(c2ccco2)N2CCOCC2)cc1 (configuration not stated) 5.28%
CCCCn1c(N)c(N(CC(C)C)C(=O)c2ccc(Br)o2)c(=O)[nH]c1=O 4.02%
COC(=O)c1ccc(OCC(O)CN(CCO)CC(O)Cn2ccc3ccccc32)cc1 (configuration not stated) -1.93%
COc1cc(C(=O)NN(CCC#N)C2=NS(=O)(=O)c3ccccc32)cc(OC)c1OC -1.4%
O=C(Nc1ccnn1C1CCN(Cc2cccc(OCCO)c2)CC1)C1CCCC1 -3.05%
COc1ccc(S(=O)(=O)N2CCCCCC2)cc1C(=O)N(C)Cc1cccc(OC)c1OC -1.36%
COc1ccc(CC(=O)OC(C)C(=O)Nc2ccc(S(N)(=O)=O)cc2)cc1 (configuration not stated) -3.68%
COc1ccccc1C(=O)NCCC(=O)NCC(c1ccco1)N1CCCCC1 (configuration not stated) -1.06%
CCN(Cc1cc2cc(C)ccc2[nH]c1=O)S(=O)(=O)c1ccccc1 -3.14%
COc1cc(C2C(C(=O)c3cccs3)=C(O)C(=O)N2CCN2CCOCC2)ccc1OCCC(C)C (configuration not stated) -1.71%
